High-throughput results as filed in PubChem.
Efflux pump mplx = antifungal efflux pump inhibition, Nile Red retention; AID 485275; actives 0.44% (n = 330,000); S. cerevisiae Candida pump triplex; inhibition, % at 10 µM;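 active = plate passing quality check with inhibition over a set limit, or well fluorescence over plate mean plus 4 SD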;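 note: Nile Red retained in pooled yeast measured as flow cytometry median fluorescence; higher means more Nile Red kept so more efflux inhibition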
Rce1 inhib = inhibitors of yeast Ras-converting enzyme | calls only | actives 0.27% (n = 290,000) | Q03530 | AID 2563 | yeast membranes, quenched prenylated peptide cleavage fluorescence;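 active = fall in fluorescence gain of 50% or more versus controls, with final raw signal at or below 3038400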
NSD2 HMT inh = inhibitors of human histone methyltransferase NSD2; O96028; NSD2 peptide methylation, AlphaScreen, 120 min; inhibition, % at 12.5 µM; actives 0.54% (n = 310,000); AID 743445; in the data active = inhibition above about 50%
GC-B act = GC-B (human) receptor activation | activation, % at 10 µM | HEK293-GC-B cells, CNP EC30, cGMP TR-FRET; 0% at EC30 CNP, 100% saturating CNP | actives 0.11% (n = 370,000) | AID 1920062;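 active = activation at 10 µM reaching about 35% in either raw or pattern-adjusted values, limit read from the data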
GC-A act = GC-A (human) enzyme activation; AID 1671463; activation, % at 10 µM; P16066; HEK293 GC-A cells, cGMP TR-FRET, EC30 ANP; 0% at EC30 ANP, 100% saturating ANP; actives 0.14% (n = 370,000); in the data active = activation above about 40%
Target sequence (P16066 whole entry, looked up): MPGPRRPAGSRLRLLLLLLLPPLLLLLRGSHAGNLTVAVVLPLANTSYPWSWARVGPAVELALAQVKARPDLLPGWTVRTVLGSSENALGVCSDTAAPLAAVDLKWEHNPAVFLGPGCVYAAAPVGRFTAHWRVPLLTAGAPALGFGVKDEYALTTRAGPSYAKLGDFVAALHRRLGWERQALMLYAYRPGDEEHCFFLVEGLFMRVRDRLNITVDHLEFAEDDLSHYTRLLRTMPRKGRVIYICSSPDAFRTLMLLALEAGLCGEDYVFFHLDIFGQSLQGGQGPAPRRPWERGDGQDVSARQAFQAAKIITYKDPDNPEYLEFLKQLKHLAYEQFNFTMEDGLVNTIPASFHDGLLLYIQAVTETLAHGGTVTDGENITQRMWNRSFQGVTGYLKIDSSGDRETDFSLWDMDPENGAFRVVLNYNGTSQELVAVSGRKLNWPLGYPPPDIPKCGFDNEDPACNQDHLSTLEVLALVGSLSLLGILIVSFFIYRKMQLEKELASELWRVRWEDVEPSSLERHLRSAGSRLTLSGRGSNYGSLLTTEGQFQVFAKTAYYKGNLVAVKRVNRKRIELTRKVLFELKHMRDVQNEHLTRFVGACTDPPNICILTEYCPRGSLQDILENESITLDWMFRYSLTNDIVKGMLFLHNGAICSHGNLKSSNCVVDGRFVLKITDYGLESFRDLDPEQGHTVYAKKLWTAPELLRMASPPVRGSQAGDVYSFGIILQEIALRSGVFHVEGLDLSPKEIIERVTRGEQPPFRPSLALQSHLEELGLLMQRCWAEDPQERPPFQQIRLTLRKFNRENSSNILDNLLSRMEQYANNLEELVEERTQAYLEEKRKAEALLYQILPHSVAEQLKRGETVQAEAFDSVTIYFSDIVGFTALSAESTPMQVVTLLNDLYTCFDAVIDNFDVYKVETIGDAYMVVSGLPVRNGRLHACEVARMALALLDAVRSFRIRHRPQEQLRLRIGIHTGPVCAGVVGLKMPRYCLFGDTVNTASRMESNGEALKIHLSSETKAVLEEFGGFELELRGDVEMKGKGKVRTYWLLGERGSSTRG
V-ATPase pHluor = yeast V-ATPase proton transport regulation by pHLuorin; S. cerevisiae, pHLuorin cytosolic pH fluorescence; response, % at 10 µM; actives 0.37% (n = 350,000); in the data active = response mostly above about 7.3%, no sharp cut-off; inactive = mostly below about 5.4%; note: actives read high
Large screens that a line does not name were inactive. Only some compounds are listed: those with a hit (about 1.6% of all), similar ones and a draw of the others.

COc1ccc(C=Nn2c(-c3ccccc3F)n[nH]c2=S)cc1OCc1ccccc1	none (no result: Efflux pump mplx, Rce1 inhib, V-ATPase pHluor)
CS(=O)(=O)N[C@@H]1C[C@@H]2O[C@H](CO)CC[C@@H]2O[C@@H]1CCc1ccc(-c2ccccc2F)cc1	none (no result: Efflux pump mplx, Rce1 inhib, NSD2 HMT inh, V-ATPase pHluor)
COc1ccc(C(=O)CN2C(=O)c3ccccc3C2=O)cc1	none
Nc1nc2c(ncn2[C@@H]2O[C@H](CNCC3=Cc4cc(O)ccc4OC3)[C@@H](O)[C@H]2O)c(=O)[nH]1	GC-B act 38.8, GC-A act 47.1 (no result: Efflux pump mplx, Rce1 inhib, NSD2 HMT inh, V-ATPase pHluor)
CSc1ccc(C(=O)C2CCCN(C(=O)c3cccnc3SC)C2)cc1 (stereo not given)	Rce1 inhib active
O=C(c1ccc([N+](=O)[O-])cc1)N1CCC(Cc2ccccc2)CC1	none
Cc1ccccc1Nc1nnc(SCC(=O)N(C)C2CCS(=O)(=O)C2)s1 (stereo not given)	V-ATPase pHluor 15.8
COc1ccc(S(=O)(=O)N2CCN(CC(=O)c3ccc(O)c(O)c3)CC2)cc1	NSD2 HMT inh active
CCCc1nc(C)c2c(=O)[nH]c(-c3cc(S(=O)(=O)N4CCN(CC)CC4)ccc3OCC)nn12	GC-B act 65, GC-A act 53 (no result: NSD2 HMT inh)
O=C(CNS(=O)(=O)c1cccc(F)c1)OCC(=O)N1CCCC1=O	none (no result: Rce1 inhib)
O=C(CN1C(=O)NC2(CCCC2)C1=O)Nc1nc(-c2ccc(F)cc2)cs1	GC-A act 45.2
COC(=O)c1cccc(NC(=O)Nc2ccc(Cl)cc2Cl)c1	none
COc1cccc(N2CCN(CC(=O)NCc3ccco3)CC2)c1	none (no result: Efflux pump mplx, Rce1 inhib, V-ATPase pHluor)
CCOc1ccc(S(=O)(=O)N(C)CCO)cc1-c1nc2c(C(C)(C)C)nn(C)c2c(=O)[nH]1	GC-B act 67, GC-A act 59 (no result: Rce1 inhib)
COc1cc(-c2cc(NC=O)c3ncc(-c4ccc(C(C)=O)cc4)n3c2)cc(OC)c1OC	GC-B act 35 (no result: Efflux pump mplx, Rce1 inhib, V-ATPase pHluor)
N#Cc1c(NC(=O)c2ccccc2Cl)n(Cc2ccccc2)c2nc3ccccc3nc12	NSD2 HMT inh 98 (no result: Rce1 inhib)
CCOCCCNC(=O)/C(C#N)=C/c1ccc(Cl)c([N+](=O)[O-])c1	GC-A act 55
Cc1cc(N2CCN(C(=O)Oc3ccc(-c4ccccc4)cc3)CC2)c2ccccc2n1	none (no result: Efflux pump mplx, Rce1 inhib, NSD2 HMT inh, V-ATPase pHluor)
O=C(CSc1nnc(-c2ccccc2)n1-c1ccc(Cl)cc1)NN=Cc1c[nH]c2ccccc12	none (no result: Efflux pump mplx, Rce1 inhib, V-ATPase pHluor)
O=C(NCC1CC1)c1ccc(Nc2nc3ccc(Br)cc3[nH]2)cc1	Rce1 inhib active (no result: NSD2 HMT inh)
CCCCc1ccc(-c2noc(CCC(=O)NCC)n2)cc1	none (no result: Efflux pump mplx, Rce1 inhib, V-ATPase pHluor)
CC1CCCN(S(=O)(=O)c2coc(C(N)=O)c2)C1 (stereo not given)	none (no result: NSD2 HMT inh)
c1ccc(-c2nnc(-c3ccncc3)nc2-c2ccccc2)cc1	Rce1 inhib active
Cc1cc(C(C)(C)C)cc(S(=O)(=O)Nc2ccc(O)c(C(=O)O)c2)c1C	none
CCn1cc(C(=O)NCCN(C)C)c(=O)c2cc(F)c(N3CCN(C)CC3)cc21	Rce1 inhib active
O=C(O)/C=C/c1ccc(O)cc1	Rce1 inhib active (no result: NSD2 HMT inh)
O=[N+]([O-])c1ccc2nc(N3CCCC3)sc2c1	none
CCN(CC)CCNC(=O)c1[nH]c2ccc(OCc3ccccc3)cc2c1C	Rce1 inhib active
Cc1ccc(C(=O)Nc2nnc(SCC(=O)N3CCCc4ccccc43)s2)cc1	V-ATPase pHluor 9.0
O=C(Cn1c(=O)n2ncnc2c2c3c(sc21)CCCC3)c1ccccc1	none
C=CCN1C(=O)[C@@H](CC(=O)NCCCCc2ccccc2)[C@]2(C(=O)OC)CCCCC=C12	none (no result: Efflux pump mplx, Rce1 inhib, NSD2 HMT inh, V-ATPase pHluor)
Cn1cc(C2(c3c[nH]c4ccccc34)CCN(C(=O)OC(C)(C)C)CC2)c2ccccc21	none (no result: Efflux pump mplx, Rce1 inhib, NSD2 HMT inh, V-ATPase pHluor)
C=CC[C@@H]1NN2C(=O)[C@@H](CCCC)[C@@H]3c4cc5ccccc5cc4C=NN3[C@@H]2c2cc3ccccc3cc21	none (no result: Efflux pump mplx, Rce1 inhib, NSD2 HMT inh, V-ATPase pHluor)
CCS(=O)(=O)NCC(c1cccnc1)N1CCN(c2ccccc2)CC1 (stereo not given)	V-ATPase pHluor 21 (no result: NSD2 HMT inh)
CCOc1cc(S(=O)(=O)N2CCN(CC)CC2)ccc1Cl	none
Cc1ccc(CNC(=O)c2cc(-c3ccccc3)nn2CC2CC(c3cccc([N+](=O)[O-])c3)=NO2)cc1 (stereo not given)	Rce1 inhib active (no result: Efflux pump mplx, NSD2 HMT inh)
CCCCNC(=O)C[C@H]1C(=O)N(CCCOC)C2=CCCCC[C@]21C(=O)OC	none (no result: Efflux pump mplx, Rce1 inhib, NSD2 HMT inh, V-ATPase pHluor)
CCOC(=O)CCCSc1nc(-c2ccc3c(c2)OCO3)cc(C(F)(F)F)c1C#N	GC-A act 51
Cc1csc(NC(=O)c2ccccc2O)n1	Rce1 inhib active
O=C(Nc1cccc(C(F)(F)F)c1)O[C@@H]1CC[C@@]23CCCN2C(=O)CCC[C@H]3C1	none (no result: Efflux pump mplx, Rce1 inhib, NSD2 HMT inh, V-ATPase pHluor)
CC1(C)NC(=O)N(CC(=O)Nc2nc(-c3ccc(F)cc3)cs2)C1=O	GC-A act 47.8
CCCN(CC1CC1)C(=S)Nc1ccc(C(C)=O)cc1	none
C(=C\c1ccncc1)/c1ccccc1	V-ATPase pHluor 18 (no result: NSD2 HMT inh)
Fc1ccccc1-c1n[nH]c(=S)n1N=Cc1ccc(OCc2ccccc2)cc1	none (no result: Efflux pump mplx, Rce1 inhib, V-ATPase pHluor)
O=C(N/N=C/c1ccncc1)/C(=C/c1ccccc1)NC(=O)c1ccccc1	none
Cc1cccc(-c2nc(C#N)c(N3CCC(C)CC3)o2)c1	none
O=c1[nH]c(Nc2ccccn2)cc2ccccc12	Rce1 inhib active (no result: NSD2 HMT inh)
COCCCNC(=O)C[C@H]1C[C@@]2(C(=O)OC)C(=C[C@H](C(C)C)O[C@@H]2C2CC2)N(Cc2ccc(Cl)cc2Cl)C1=O	none (no result: Efflux pump mplx, Rce1 inhib, NSD2 HMT inh, V-ATPase pHluor)
COc1ccc(COc2cc(-c3cccc(OC)c3)nc3ccc(NC(C)=O)cc23)cc1	GC-B act 68, GC-A act 54 (no result: NSD2 HMT inh)
COC(=O)C1(C)NCCc2c1[nH]c1ccccc21 (stereo not given)	none (no result: NSD2 HMT inh)
O=C(CN1CCN(S(=O)(=O)c2ccc(Cl)cc2)CC1)c1ccc(O)c(O)c1	NSD2 HMT inh 121 (no result: GC-B act, GC-A act)
COc1ccccc1Cn1nnc2c(=O)[nH]c(C3CCN(C(=O)c4ccccc4Cl)CC3)nc21	GC-B act 48.3
COc1cc(-c2nc3ccccn3c2NCC2CCCO2)ccc1O (stereo not given)	Rce1 inhib active
CN(C(=O)CSc1nnc(Nc2ccccc2F)s1)C1CCS(=O)(=O)C1 (stereo not given)	none (no result: Rce1 inhib)
COc1ccc(COc2cc(-c3cccc(OC)c3)nc3ccc(N)cc23)cc1	GC-B act 53, GC-A act 56 (no result: NSD2 HMT inh)
O=C(NC(Cc1ccccc1)C(=O)O)c1ccccc1 (stereo not given)	none
O=C(c1cnc(Cl)c(Cl)c1)N1CCC(Cc2ccccc2)CC1	Rce1 inhib active
CCn1c2ccccc2c2cc(/C=N/NC(=O)c3ccc(O)cc3)ccc21	Rce1 inhib active
CCCCNC(=O)C1(C(=O)c2ccc(OC)cc2)CC(c2ccccc2C(F)(F)F)=NO1 (stereo not given)	none (no result: Efflux pump mplx, Rce1 inhib, NSD2 HMT inh, V-ATPase pHluor)
COc1cc2c(cc1OC)C(C)N(C(=O)c1cc3c(=O)oc4ccc(C)cc4c3s1)CC2 (stereo not given)	Rce1 inhib active (no result: NSD2 HMT inh)
CNC(=O)c1sc(-c2ccc(Cl)cc2)nc1C	GC-A act 46.5
O=C(N/N=C\c1ccc(CNS(=O)(=O)c2ccccc2)o1)C(=O)Nc1ccc(F)cc1	none
